CYP2C9 inhib – blockers of cytochrome P450 2C9 activity – biochemical, luminescence, ADME assay, primary screen. 96,000 tested, 20% active. CYP2C9 Supersomes, luciferin-H conversion. inhibition, % at 5 µM;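 active means blocking of liver enzyme CYP2C9 beyond about 50% at 5 µM, limit read from the data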
Target sequence (P11712 whole entry, looked up): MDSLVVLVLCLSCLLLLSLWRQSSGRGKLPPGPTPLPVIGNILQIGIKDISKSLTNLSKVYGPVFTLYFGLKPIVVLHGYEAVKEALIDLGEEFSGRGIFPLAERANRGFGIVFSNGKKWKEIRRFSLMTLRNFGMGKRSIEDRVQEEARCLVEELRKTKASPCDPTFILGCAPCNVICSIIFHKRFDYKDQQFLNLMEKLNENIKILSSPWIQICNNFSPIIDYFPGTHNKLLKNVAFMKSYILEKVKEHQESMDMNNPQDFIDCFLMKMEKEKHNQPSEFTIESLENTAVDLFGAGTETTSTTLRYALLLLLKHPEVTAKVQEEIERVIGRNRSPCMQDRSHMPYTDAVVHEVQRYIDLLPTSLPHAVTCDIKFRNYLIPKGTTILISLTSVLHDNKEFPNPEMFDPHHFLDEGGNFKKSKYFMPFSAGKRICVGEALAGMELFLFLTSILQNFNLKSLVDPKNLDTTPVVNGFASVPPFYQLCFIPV
CYP2C9 activ – human CYP2C9 activators, primary screen, biochemical, luminescence; Cytochrome P450 2C9 (Homo sapiens), P11712; recombinant CYP2C9, luciferin-H conversion; hits give high values; factor 1 = untreated enzyme, 0 = blocked; activation factor at 5 µM; 96,000 tested, 1.4% active;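 active means activation factor of 2 or more for CYP2C9 at a 5 µM dose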;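 further: 0 = sulfaphenazole-blocked wells and 1 = vehicle-only wells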
CYP2C19 act – human CYP2C19 activators, primary screen, biochemical, luminescence. Cytochrome P450 2C19 (Homo sapiens), P33261. 96,000 tested, under 10 active. AID 1025, 2008. recombinant CYP2C19, luciferin-H EGE luminescence; hits give high values; 0 = fully inhibited enzyme, 1 = untreated enzyme. activation factor at 5 µM;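 active means activation factor of at least 2 at 5 µM in the primary screen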;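 further: 0 = wells with 2.5 mM tranylcypromine and 1 = vehicle-only wells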
hDAT+cocaine – changed hDAT dopamine uptake under cocaine IC80, either direction, primary screen, cocaine antagonist project, cell-based, LLC-PK1 hDAT, [14C]-dopamine uptake, MLSMR | Sodium-dependent dopamine transporter (Homo sapiens), Q01959 | LLC-PK1 hDAT cells, [14C]-dopamine uptake with cocaine IC80; actives deviate in either direction | B-score at 10 µM | 110,000 tested, 1.3% active | AID 449768, 2010;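 active means Z score or B-score, a plate-position-corrected score, falls beyond the plate's 99.7% confidence bounds, in either direction; inactive means both scores lie inside the 99.7% bounds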;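 further: scored against the spread of the other compound wells on the same plate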
CYP2C19 inh – blockers of cytochrome P450 2C19 activity – biochemical, luminescence, ADME assay, primary screen; CYP2C19 Supersomes, luciferin-H EGE luminescence, 30 min; P33261; inhibition, % at 5 µM; 96,000 tested, 21% active;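 active means CYP2C19 inhibition above a set limit at 5 µM in the primary screen, cut at about 50% in these data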;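 further: plate controls were negative control wells for no effect and 2.5 mM tranylcypromine positive control for full effect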
D1 allo mod – D1 CRE-luciferase signal change, two-sided – cell-based, HEK293 D1, dopamine EC30, D1 allosteric modulator project, primary screen | D(1A) dopamine receptor (Homo sapiens), P21728 | dopamine EC30 potentiation; actives deviate in either direction | B-score at 10 µM | 58,000 tested, 5.9% active;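 active means luminescence count or its row- and column-corrected plate score outside the 99.7% band of the plate's sample wells, on either side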
The depositor's hits bear a star. Compounds with a hit are over-represented: about 28% of the library has one in this group of screens.

`CC(=O)NC(C)c1ccc(Cl)c(Cl)c1` (stereo not drawn) gave CYP2C9 inhib 6.5, CYP2C9 activ 0.9, CYP2C19 act 0.2, hDAT+cocaine 0.0223, CYP2C19 inh 75.4* and D1 allo mod 1.02.
For O=C(Nc1ccc(S(=O)(=O)C(F)F)cc1)c1cccc(S(=O)(=O)N2CCOCC2)c1 the results were CYP2C9 inhib 16.4, CYP2C9 activ 0.8, CYP2C19 act 1.1, hDAT+cocaine 0.576, CYP2C19 inh -5.0 and D1 allo mod -0.769.
Screening CC(Nc1cc(=O)n(C)c(=O)[nH]1)c1ccccc1 (stereo not drawn) returned CYP2C9 inhib 41.4, CYP2C9 activ 0.6, CYP2C19 act 0.9, hDAT+cocaine -1.1, CYP2C19 inh 6.5 and D1 allo mod -0.4.
`O=C(O)c1ccc(CSCc2ccco2)cc1` gave CYP2C9 inhib -4.0, CYP2C9 activ 1, CYP2C19 act 0.8, hDAT+cocaine -0.0328 and CYP2C19 inh 15.1.
Screening CCOCCCn1c(SCC(=O)NC(C)(C)C)nc2ccccc2c1=O returned CYP2C9 inhib 10.9, CYP2C9 activ 0.9, CYP2C19 act 0.9, hDAT+cocaine -0.529, CYP2C19 inh 8.0 and D1 allo mod 0.486.
`Cc1ccc(S(=O)(=O)CCSc2nc(C)cc(C)c2C#N)cc1` gave CYP2C9 inhib -29.1, CYP2C9 activ 1.3, CYP2C19 act 0.5, hDAT+cocaine -0.597, CYP2C19 inh 46.0 and D1 allo mod 0.0457.
Cc1cc(OCc2nn[nH]n2)c2c(C)c(CC(=O)O)c(=O)oc2c1 was read as CYP2C9 inhib 6.4, CYP2C9 activ 0.9, CYP2C19 act 1, hDAT+cocaine -0.321, CYP2C19 inh 0.1 and D1 allo mod 0.471.
COc1ccc(NC2c3ccccc3C(=O)N2Cc2ccco2)cc1OC (stereo not drawn) was read as CYP2C9 inhib 33.3, CYP2C9 activ 0.7, CYP2C19 act 0.4, hDAT+cocaine -0.129, CYP2C19 inh 64.2* and D1 allo mod 2.21.
`Cc1nnc(SCC(=O)N/N=C/c2cn(-c3ccccc3)nc2-c2ccccc2)n1-c1ccccc1` gave CYP2C9 inhib 52.7*, CYP2C9 activ 0.5, CYP2C19 act 0.9, hDAT+cocaine 2.08 and CYP2C19 inh 5.8.
Screening CCCCCCn1cnc2c(c1=O)c1nc3ccccc3nc1n2/N=C/c1ccco1 returned CYP2C9 inhib -0.7, CYP2C9 activ 1, CYP2C19 act 1.1, hDAT+cocaine 3.96*, CYP2C19 inh -5.8 and D1 allo mod -0.61.
Screening O=C(c1ccc(Cl)c(S(=O)(=O)NCc2ccco2)c1)N1CCN(c2ccccc2F)CC1 returned CYP2C9 inhib 37.2, CYP2C9 activ 0.6, CYP2C19 act 0.6, hDAT+cocaine 0.225 and CYP2C19 inh 39.0.
For CCC(c1nnnn1C(C)(C)CC)N(CCCO)Cc1cc2cccc(C)c2[nH]c1=O (stereo not drawn) the results were CYP2C9 inhib 75.0*, CYP2C9 activ 0.3, CYP2C19 act 0.3, hDAT+cocaine 1.11, CYP2C19 inh 71.0* and D1 allo mod 0.709.
Screening FC(F)(F)c1nnc2ccc(-n3ccnc3)nn12 returned CYP2C9 inhib -1.1, CYP2C9 activ 1, CYP2C19 act 1, hDAT+cocaine 1.02, CYP2C19 inh -3.3 and D1 allo mod -0.358.
Screening CC1=C(C/C=C(\C)CCC[C@H](C)CCC[C@H](C)CCCC(C)C)C(=O)c2ccccc2C1=O returned hDAT+cocaine -0.939.
For O=C(Nc1ccccc1C(=O)N1CCN(c2ccccc2)CC1)c1ccco1 the results were CYP2C9 inhib 56.9*, CYP2C9 activ 0.4, CYP2C19 act 0.4, hDAT+cocaine -0.125, CYP2C19 inh 62.1* and D1 allo mod -0.653.
Nc1nc2n(n1)C(c1ccc(F)cc1)CC(c1ccc(F)cc1)N2 (stereo not drawn) was read as CYP2C9 inhib 9.4, CYP2C9 activ 0.9, CYP2C19 act 0.3, hDAT+cocaine 0.439 and CYP2C19 inh 70.8*.
Screening CCOC(=O)c1c(C)nc2c(c1-c1ccc(OC)cc1)C(=O)CC(C)(C)C2 returned CYP2C9 inhib 17.6, CYP2C9 activ 0.8, CYP2C19 act 0.9, hDAT+cocaine 0.924 and CYP2C19 inh 13.2.
CCOC(=O)c1nnc(-c2ccc(C)cc2)nc1Sc1ccccc1Cl was read as CYP2C9 inhib 10.4, CYP2C9 activ 0.9, CYP2C19 act 0.6, hDAT+cocaine -0.004 and CYP2C19 inh 43.7.
`Cc1cc(C(=O)NC(C)C)on1` gave CYP2C9 inhib 2.1, CYP2C9 activ 1, CYP2C19 act 1, hDAT+cocaine -0.0659, CYP2C19 inh 0.5 and D1 allo mod -0.891.
`Cc1cc(C(=O)NCc2cc(C)n(C)n2)sc1-c1ccccc1` gave CYP2C9 inhib 8.7, CYP2C9 activ 0.9, CYP2C19 act 0.4, hDAT+cocaine 1.71, CYP2C19 inh 59.4* and D1 allo mod -3.24*.
`CCN(CC)S(=O)(=O)c1ccc(NC(=O)Cn2c(=O)oc3ccccc32)cc1` gave CYP2C9 inhib 48.0, CYP2C9 activ 0.5, CYP2C19 act 0.8, hDAT+cocaine -0.238 and CYP2C19 inh 23.1.
For COc1ccccc1NC(=O)CSc1nc2nc(C)cc(C)c2c(=O)[nH]1 the results were CYP2C9 inhib 52.4*, CYP2C9 activ 0.5, CYP2C19 act 0.9, hDAT+cocaine 0.0626, CYP2C19 inh 13.9 and D1 allo mod 0.609.
`O=C(Nc1c(Cl)cccc1Cl)c1cc(=O)n(Cc2ccccc2)c(=O)[nH]1` gave CYP2C9 inhib -11.2, CYP2C9 activ 1.1, CYP2C19 act 1.1, hDAT+cocaine -0.524 and CYP2C19 inh -5.0.
For CCOc1ccc(C(=O)CN2CCN(S(=O)(=O)c3ccc(OC)cc3)CC2)cc1 the results were CYP2C9 inhib 21.9, CYP2C9 activ 0.8, CYP2C19 act 0.2, hDAT+cocaine 1.01, CYP2C19 inh 77.3* and D1 allo mod 0.9.
Cc1ccc(S(=O)(=O)NCCC(=O)NCc2ccccc2)cc1 was read as CYP2C9 inhib -36.5, CYP2C9 activ 1.4, CYP2C19 act 0.8, hDAT+cocaine -0.334, CYP2C19 inh 16.4 and D1 allo mod 0.246.
